Source: PubChem
PP1 inh: PP1-alpha phosphatase inhibitors, primary screen, counter-screen for PP5 inhibitor project, biochemical, fluorescence, OMFP substrate, single point; AID 2235, 2010; 0.9% of 320,000 active; purified PP1alpha; Serine/threonine-protein phosphatase PP1-alpha catalytic subunit (Homo sapiens), P62136; inhibition, % at 6.7 µM;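 active = inhibition above the mean inhibition of all tested compounds plus 3 SD, computed separately for each screening campaign, cut at about 15% in these data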
Beta2AR agonist: beta2AR agonists driving receptor internalization, primary screen, cell-based, FAP fluorogen, flow cytometry | Beta-2 adrenergic receptor (Homo sapiens), P07550 | response, % (test concentration not listed) | 0.43% of 340,000 active | Am2.2-beta2AR cells | AID 504454, 2011;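 active = response above a set limit, near 3 SD of response in nonfluorescent compounds, cut at about 42% in these data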
Granule exo inh: LAMP-1 surface exposure blockers, TALL-104 cells – cell-based, flow cytometry, MLPCN library, primary screen | TALL-104 LAMP-1 surface exposure; cells stimulated with thapsigargin and PMA | inhibition, % at 10 µM | 0.66% of 360,000 active | AID 651702, 2012;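 active = inhibition above about 55%, limit read from the data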
GRK2 inh: compounds blocking aptamer binding on GRK2 – biochemical, human GRK2, bead flow cytometry, HTS, primary screen; Beta-adrenergic receptor kinase 1 (Homo sapiens), P25098; FAM-aptamer displacement from GRK2; inhibition of aptamer binding, % at 10 µM; 0.59% of 330,000 active;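 active = inhibition of aptamer binding above 40%, roughly 3 SD of noise, on plates passing a quality check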;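 also: median bead fluorescence of bound FAM aptamer so fluorescent compounds give negative values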
Target sequence (P25098 whole entry, looked up): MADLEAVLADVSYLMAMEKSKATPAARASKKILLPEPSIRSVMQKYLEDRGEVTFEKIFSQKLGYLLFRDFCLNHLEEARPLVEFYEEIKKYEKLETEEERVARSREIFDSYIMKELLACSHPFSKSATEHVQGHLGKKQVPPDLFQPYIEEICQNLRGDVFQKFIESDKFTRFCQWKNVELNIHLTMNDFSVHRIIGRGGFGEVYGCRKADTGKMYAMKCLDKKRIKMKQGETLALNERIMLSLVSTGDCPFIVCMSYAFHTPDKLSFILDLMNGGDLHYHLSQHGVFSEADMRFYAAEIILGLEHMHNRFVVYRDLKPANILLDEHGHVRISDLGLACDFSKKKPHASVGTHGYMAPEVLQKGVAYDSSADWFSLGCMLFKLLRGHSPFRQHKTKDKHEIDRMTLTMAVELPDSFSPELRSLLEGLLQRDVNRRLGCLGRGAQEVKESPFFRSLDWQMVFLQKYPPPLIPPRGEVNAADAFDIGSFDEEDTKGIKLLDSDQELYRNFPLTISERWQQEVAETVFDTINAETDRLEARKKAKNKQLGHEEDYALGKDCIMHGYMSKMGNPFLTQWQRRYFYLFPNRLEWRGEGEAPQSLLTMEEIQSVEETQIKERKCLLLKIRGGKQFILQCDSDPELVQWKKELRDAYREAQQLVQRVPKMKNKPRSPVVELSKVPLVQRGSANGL
NadD inh: inhibitors of S. aureus NadD, primary screen, biochemical, colorimetric, uHTS; Nicotinate-nucleotide adenylyltransferase NadD (Staphylococcus aureus N315); purified NadD enzyme, colorimetric absorbance read-out; inhibition, % at 20 µM; 0.78% of 360,000 active; AID 602399, 2012; in the data active = inhibition above about 26%
GRK2 inh confirm: GRK2 aptamer-displacing inhibitors, retest, confirmation, biochemical, cherry pick 1, bead flow cytometry | shares compounds with GRK2 inh | bead-bound GRK2, FAM-aptamer displacement | aptamer displacement, % at 10 µM | 4% of 2,000 active | AID 504451, 2011;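 active = aptamer displacement above 40%, near three times the noise of non-fluorescent compounds, on plates passing quality checks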;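 also: negative values mostly reflect intrinsic compound fluorescence rather than true enhancement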
Aptamer quench SP: counter-screen for GRK2 aptamer inhibitors: fluorescent aptamer quenchers | AID 504580 | 2,000 tested, under 10 active | Carboxyfluorescein RNA aptamer on beads, flow cytometry quenching; active compounds read low | fluorescence response (% of DMSO), % at 10 µM | shares compounds with GRK2 inh;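 active = compounds that quench the bead-bound fluorescent RNA probe, cutting fluorescence to under half of the solvent control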;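 also: counterscreen run without GRK2 so only probe quenching by compound is measured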
GRK2 CP2: GRK2 aptamer-displacing inhibitors, hit retest, confirmation, biochemical, cherry pick 2, bead flow cytometry; bead-bound GRK2, FAM-aptamer displacement; shares compounds with GRK2 inh; AID 504782, 2011; 360 tested, under 10 active; inhibition of aptamer binding, % at 10 µM;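 active = inhibition of aptamer binding above 40%, about triple the noise seen with nonglowing compounds, on plates passing quality control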;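 also: negative values mostly come from compounds that fluoresce themselves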
FAM quench SP: aptamer fluorescence quenching in GRK2 counter-screen | shares compounds with GRK2 inh | carboxyfluorescein RNA aptamer beads, flow cytometry quenching; active compounds read low | fluorescence response vs DMSO, % at 10 µM | 360 tested, under 10 active | AID 588494;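 active = response vs DMSO under 50%, meaning signal dropped by over half, treated as fluorescence quencher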;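 also: labelled aptamer on streptavidin beads without GRK2 as a quench counter-screen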
Of the large screens only hits and unclear results are named; the others gave an inactive call (follow-up assays come after a bar, where shown). Sampled rows, rich in hits. Any-hit rate of the full collection: about 2.9%.

Cc1cc(=O)c2ccccc2[nH]1	none | GRK2 inh confirm inactive | Aptamer quench SP inactive
COc1cccc(-c2c(NC(C)=O)n(C)c3ccccc3c2=O)c1	GRK2 inh 46 | GRK2 inh confirm inactive | Aptamer quench SP inactive
COc1ccc(CN2C(=O)C(CC(C)C)Nc3ncnc(N4CCOCC4)c32)cc1 (centres undefined)	GRK2 inh 97 | GRK2 inh confirm inactive | Aptamer quench SP inactive
O=C(Cc1cccc(NC(=O)C2CCCN(C(=O)C3CCCC3)C2)c1)Nc1ccc(C(=O)N2CCCCC2)cc1 (centres undefined)	none (no result: PP1 inh, GRK2 inh)
C[C@H]1CN=C(N(C)C)N1CCCC1CCCC1	GRK2 inh 42.0 | GRK2 inh confirm inactive | Aptamer quench SP inactive
CC1CCCCN1S(=O)(=O)c1ccc(C(=O)Nc2nnc(-c3ccco3)o2)cc1 (centres undefined)	none
CC1(c2ccc3ccccc3c2)NC(=O)N(CC(=O)O)C1=O (centres undefined)	GRK2 inh 47 | GRK2 inh confirm inactive | Aptamer quench SP inactive
O=C(CCN1C(=O)/C(=C/c2ccccc2Cl)SC1=S)NNC(=O)c1cccnc1	none
C/C(=N\OCc1ccc(C#N)cc1)c1ccc(S(=O)(=O)N(C)C)cc1	GRK2 inh 47 | GRK2 inh confirm inactive | Aptamer quench SP inactive
COc1ccc(NC(=O)c2ccccc2[N+](=O)[O-])cc1	GRK2 inh 51.0 | GRK2 CP2 inactive | FAM quench SP inactive
CCCCCC(=O)Nc1ccc(N2CCOCC2)c(S(=O)(=O)Nc2ccc(OC)cc2)c1	GRK2 inh 82 | GRK2 inh confirm inactive | Aptamer quench SP inactive
CCn1c(COc2ccc(C)cc2)nnc1SCc1nc2ccccc2[nH]1	none
COC(=O)c1cccc(S(=O)(=O)N(Cc2ccco2)Cc2cc3ccc(OC)cc3[nH]c2=O)c1	none
CCCc1cc(=O)oc2cc(OCC(=O)NC3CCN(Cc4ccccc4)CC3)ccc12	none
Cc1ccc(Cl)cc1NC(=O)COC(=O)c1ccccc1O	GRK2 inh 85 | GRK2 inh confirm inactive | Aptamer quench SP inactive
Cc1nc([N+](=O)[O-])cn1CC(=O)Nc1ccc(F)c(Cl)c1	GRK2 inh 51.0 | GRK2 inh confirm inactive | Aptamer quench SP inactive
Cc1cccc(NC(=O)CCC(=O)N/N=C/c2ccc(O)cc2O)c1	GRK2 inh 56.0 | GRK2 inh confirm inactive | Aptamer quench SP inactive
Cc1cc(C(=O)Nc2nncs2)oc1C	GRK2 inh 90 | GRK2 inh confirm inactive | Aptamer quench SP inactive
O=C(CSc1nncn1-c1ccccc1)c1c[nH]c2ccccc12	GRK2 inh 51.0 | GRK2 inh confirm inactive | Aptamer quench SP inactive
Cc1cc(C)n(-c2nc(Nc3ccccc3)nc(-n3nc(C)cc3C)n2)n1	none
COc1ccc(CCN2CC(C(=O)N(C)CCOc3ccccc3)CCC2=O)cc1 (centres undefined)	none | GRK2 inh confirm inactive | Aptamer quench SP inactive
COc1cc2sc(C)nc2c2ccccc12	none
CSc1nc(NCc2ccco2)c2ccccc2n1	none
COc1ccc(-n2c(CNc3ccc(C)cc3)nnc2SCC(=O)Nc2nc(-c3ccccc3)cs2)cc1	none
Cc1ccc(S(=O)(=O)N2CCOCC2)cc1C(=O)N(Cc1nnc(-c2ccccc2Cl)o1)C1CC1	GRK2 inh 44.0 | GRK2 CP2 inactive | FAM quench SP inactive
CC(=O)c1ccc(NC(=O)CCS(=O)(=O)c2ccc3c(c2)n(C)c(=O)c(=O)n3C)cc1	GRK2 inh 48 | GRK2 inh confirm inactive | Aptamer quench SP inactive | GRK2 CP2 inactive | FAM quench SP inactive
O=C(NC1CCCC1)C(c1cccs1)N(Cc1ccco1)C(=O)Cn1nnc(-c2cccs2)n1 (centres undefined)	none
O=C(CCN1CCN(c2ccccc2)CC1)Nc1ccc(Cl)cc1	none
O=C(N/N=C/c1cccc(F)c1)c1c(O)c2ccccc2[nH]c1=O	GRK2 inh 70 | GRK2 inh confirm inactive | Aptamer quench SP inactive
O=C(c1cccc([N+](=O)[O-])c1)N1CCCN(C(=O)c2cccc([N+](=O)[O-])c2)CC1	none
CCn1cc(C(=O)NCCCOC(C)C)c(=O)c2cc(S(=O)(=O)N3CCOCC3)ccc21	none
COc1cccc(C(=O)c2c(-c3ccccc3)ncc3cc(OC)c(OC)cc23)c1	none (no result: PP1 inh)
CCCCN1C(C(=O)Nc2ncccn2)=C(O)c2ccccc2S1(=O)=O	none | GRK2 inh confirm inactive | Aptamer quench SP inactive
CCN(C(=O)CN1C(=O)c2ccc([N+](=O)[O-])cc2C1=O)C1CCCCC1	GRK2 inh 69 | GRK2 CP2 inactive | FAM quench SP 35
O=C(CSc1n[nH]c(-c2ccc(Br)cc2)n1)N1CCOCC1	none (no result: PP1 inh) | GRK2 inh confirm inactive | Aptamer quench SP inactive
Cc1cc(NS(=O)(=O)c2c(C(=O)N3CCOCC3)c(C)n(C)c2C)ccc1Br	GRK2 inh 45 | GRK2 inh confirm inactive | Aptamer quench SP inactive
CCNc1nc(OC)nc(N2CCC(Cc3ccccc3)CC2)n1	GRK2 inh 100 | GRK2 CP2 inactive | FAM quench SP inactive
O=C(Nc1nccs1)C(c1ccccc1)N1CCCCC1 (centres undefined)	GRK2 inh 61 | GRK2 inh confirm inactive | Aptamer quench SP inactive
COc1ccc(OCC(O)CNS(=O)(=O)c2cccc(Cl)c2)cc1 (centres undefined)	none
C=CCn1c[n+](CC(=O)c2ccc(Br)s2)c2ccccc21	GRK2 inh 57 | GRK2 inh confirm inactive | Aptamer quench SP inactive
N#CCCN(C(=O)COC(=O)CCC(=O)c1ccc(F)cc1)c1ccccc1	none
O=C(CN1CCN(c2ccc([N+](=O)[O-])cc2)CC1)c1ccccc1	none
COc1ccc(CC(=O)Nc2ccc(-c3nc4cc(C)ccc4o3)c(O)c2)cc1OC	PP1 inh 16, GRK2 inh 71 | GRK2 inh confirm inactive | Aptamer quench SP inactive
Cc1ccccc1Cn1nc(C)c(NC(=O)c2cc3n(n2)C(C(F)F)CC(C(F)F)N3)c1C (centres undefined)	GRK2 inh 98 | GRK2 inh confirm inactive | Aptamer quench SP inactive
Cc1sc2nc(SCC(=O)NCc3ccco3)[nH]c(=O)c2c1C	none | GRK2 CP2 inactive | FAM quench SP inactive
